Source: PubChem BioAssay (NCI)
Compounds without any hit were thinned out: in the full panel of roughly 79,000, 15% have a hit. Values without a mark were called inactive. Activity calls are given as the source filed them. No stated cut-off is given here; in the data, active means growth inhibition above about 70%; inactive means the rest.

Key:
[1] = NCI Yeast Anticancer Drug Screen. Data for the rad50 strain (AID 155);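 further: 0% = growth of vehicle-only cultures of the same strain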; settings: S. cerevisiae rad50 strain growth inhibition; at 50.0 µM; active compounds read high
In short: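 Cells are treated with compound, grown, and their growth is then scored against vehicle-only cultures of the same repair-deficient yeast strain.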

[2] = NCI Yeast Anticancer Drug Screen. Data for the mec2-1 strain (AID 157); settings: S. cerevisiae mec2-1 strain, at 50.0 µM, active compounds read high
In short: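 Each compound was tested on mec2-1 yeast, a strain altered in DNA damage repair or cell cycle control. Growth inhibition is reported relative to vehicle.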

[3] = NCI Yeast Anticancer Drug Screen. Data for the sgs1 mgt1 strain (AID 161);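 further: 0% = growth of cultures given vehicle only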; settings: S. cerevisiae sgs1 mgt1 strain, at 50.0 µM, active compounds read high
In short: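 Mutant yeast exposed to compound; growth scored against vehicle-only wells.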

[4] = NCI Yeast Anticancer Drug Screen. Data for the cln2 rad14 strain (AID 165);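 further: 0% = growth equal to vehicle treated cultures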; settings: S. cerevisiae cln2 rad14 strain, at 50.0 µM, active compounds read high
In short: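 Test compounds were added to cln2 rad14 yeast cultures; inhibition of growth was then determined by comparison with vehicle treatment.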

[5] = NCI Yeast Anticancer Drug Screen. Data for the bub3 strain (AID 167); settings: S. cerevisiae bub3 mutant strain, at 50.0 µM, active compounds read high
In short: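 Part of a panel of yeast mutants defective in DNA damage repair or cell cycle regulation. Each strain is grown with compound, and inhibition is calculated relative to solvent-treated cultures.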

[6] = NCI Yeast Anticancer Drug Screen. Data for the mlh1 rad18 strain (AID 175); settings: S. cerevisiae mlh1 rad18 strain growth inhibition; at 50.0 µM; active compounds read high
In short: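 Inhibition values reflect reduced growth of mutant yeast versus vehicle-treated controls following compound exposure; the mutations affect DNA damage repair.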

Row | Structure (SMILES) | growth inhibition [1] | growth inhibition [2] [%] | growth inhibition [3] | growth inhibition [4] | growth inhibition [5] [%] | growth inhibition [6]
1 | CCCCCCCCCCCCCCCC(=O)N=C(C(N)=O)C(N)=O | 4.25% | -35 | -14.7% | -54% | -22.6 | -19.9%
2 | COc1cccc2c1N=c1c(Cl)c3c(c(Cl)c1O2)=Nc1c(OC)cccc1O3 | -17.9% | -1.45 | -0.25% | -13.9% | -8.5 | -20.4%
3 | C#CCNC(=O)ON1C(=O)CCC1=O | -5.25% | -8.4 | -25.7% | -12.4% | -16.9 | -28.9%
4 | O=C(Nc1ccc(N=C=S)cc1Cl)c1ccc2ccccc2c1O | 15.6% | 14.3 | 6.75% | 12.6% | 4.05 | 8.25%
5 | Cc1ccc(S(=O)(=O)OC2CCC(C(C)(C)C)C(Cl)C2)cc1 (configuration not stated) | -8% | 8.3 | 3.2% | 9.55% | 3.35 | -6.75%
6 | O=C(Nc1nc(C23CC4CC(CC(C4)C2)C3)cs1)c1cc2cc([N+](=O)[O-])ccc2oc1=O | -12.7% | -31.5 | -14.8% | -34.7% | -15.2 | -10.8%
7 | COc1ccc(C2C(C)C(=O)C(C)C(c3ccc(OC)cc3)N2N=O)cc1 (configuration not stated) | 3.15% | 6.4 | 15.6% | -1.2% | 26.6 | 32.8%
8 | CCOC(=O)c1ccc(Nc2nc3cc(C(F)(F)F)ccc3nc2C(=O)OCC)cc1 | -31.2% | -10.9 | -31.9% | -19.4% | -11.7 | -19.6%
9 | O=c1c2ccccc2n2c(-c3ccc(O)cc3)nnc2n1-c1ccccc1 | -30.3% | -17.1 | 4.4% | 7.75% | 1.5 | -14.8%
10 | CCCCCCCCCCCCCCCCCC#N | 36.7% | 20.6 | -2.9% | -52.1% | 5.5 | 39.9%
11 | COC(=O)CC1=CCCc2ccccc21 | -3.95% | 1.55 | -2.85% | 7% | 0.35 | -22.2%
12 | COc1ccc(C2=CN(S(=O)(=O)c3ccc(C)cc3)CCc3ccccc32)cc1 | -31.4% | -10.9 | -31.8% | -59.8% | -6.6 | -23.7%
13 | Nc1ccc(-c2ccc(Nc3cc(S(=O)(=O)O)c(N)c4c3C(=O)c3ccccc3C4=O)cc2)c(S(=O)(=O)O)c1 | -23.9% | 14.8 | -32.5% | 8.45% | -38.1 | -9.05%
14 | COC(=O)/C(C=Nc1ccccc1)=C(/C)O | 7.35% | 5.1 | 9% | -29.2% | 11.4 | -1.2%
15 | CC(=O)OC(C)CCl (configuration not stated) | -27.6% | -48.1 | -34% | 2.6% | -17.7 | -14.2%
16 | N#CCCCN1C(=O)c2ccccc2C1=O | -22.1% | -18.9 | -8.25% | 21% | -15.5 | -18.4%
17 | COC(CC1(OC)OC(=O)C=C1N)OC (configuration not stated) | -7.05% | 20.1 | -12.7% | -28.3% | 16.8 | -3.05%
18 | CCOC(=O)CNCc1ccc(Cl)c(Cl)c1 | 16.1% | 4.15 | 28.2% | -15.6% | 26.9 | 21.9%
19 | O=C(CC(O)(C(F)(F)Cl)C(F)(F)Cl)c1cccc([N+](=O)[O-])c1 | 77.5% (active) | 62 | 81.5% (active) | 72.5% (active) | 61 | 95.8% (active)
20 | CCOC(=O)C1Oc2ccccc2O1 | 11.8% | -14.6 | -7% | -41.1% | -13.1 | -10.8%
21 | CS(=O)(=O)OC1C(O)C(O)OC(CO)C1O (configuration not stated) | -18.4% | 12.9 | 4.5% | -49.7% | 5.75 | 7.7%

Row | Structure (SMILES) | growth inhibition [1] | growth inhibition [2] [%] | growth inhibition [3] | growth inhibition [4] | growth inhibition [5] [%] | growth inhibition [6]
22 | CN(C)c1ccc(C=O)cc1[N+](=O)[O-] | 2.75% | 6.25 | -10.8% | -31.8% | -6.9 | -5.9%
23 | COc1ccc(OCC(=O)N2CCCCC2)cc1 | -2.95% | -11.6 | 0% | -40.2% | 13.2 | -1.65%
24 | CC(C)(O)CCc1ccccc1 | -7.75% | -29.3 | -14.2% | 14.8% | -19.3 | 6.6%
25 | O=CN(CCO)CCO | -1.6% | 1.25 | -3.5% | 11.1% | 7.35 | -4.2%
26 | N#CC(c1ccccc1)C(c1ccccc1)c1cccc2ccccc12 (configuration not stated) | 12.2% | 12.3 | 5.7% | -6.85% | -3.3 | 15.6%
27 | CCCP1(=O)C=C(C)C(=C(Cl)Cl)C(C)=C1 (configuration not stated) | 6.9% | -19.2 | -7.55% | 13.6% | -10.4 | 6.4%
28 | O=C1CN(CN2CCOCC2)C(=O)CN1CN1CCOCC1 | 39.3% | 19.1 | 44% | 18.6% | 36.2 | 32.9%
29 | CC(=O)CC(C)(C)OCc1ccccc1 | -21.9% | -4.95 | -12.2% | -43.4% | 0.4 | 26.1%
30 | O=C1CC2(CCCc3sccc32)C(=O)N1 (configuration not stated) | -11.2% | -1.65 | 1.55% | -21.1% | -5.6 | -14.1%
31 | N/N=C/c1cccn1-c1ccccc1Cl | 33.8% | 15.3 | 26.9% | 0.35% | 28.2 | 14.8%
32 | O=C1CC[C@H](NC(=O)Cc2ccccc2)C(=O)N1 | -11.8% | -6.55 | -14.4% | 6.35% | -11.9 | -13.6%
33 | CCN(CC)c1ccccc1S(=O)(=O)O | -5.45% | -5.3 | 2.9% | -42.9% | -6.85 | -6.35%
34 | COC1(OC)C(c2ccc([N+](=O)[O-])cc2)C([N+](=O)[O-])C1(OC)OC (configuration not stated) | -14.1% | -16.1 | -32% | -11.4% | -8.4 | -17.6%
35 | Cn1nc(-c2ccccc2)c(-c2cc(-c3ccccc3)n[nH]2)c(N)c1=O | 18.9% | 12.4 | 20.8% | 7.9% | 19.7 | 22.9%
36 | COC(=O)C1=NNC(c2ccc(C)cc2)C1 (configuration not stated) | 1.75% | -2.25 | -0.95% | -0.3% | -16 | 2.85%
37 | CC(=O)OCC1OC(N2C(S)=C(C#N)C(c3ccco3)C(C(C)=O)=C2c2ccccc2)C(OC(C)=O)C(OC(C)=O)C1OC(C)=O (configuration not stated) | 21.4% | 15.4 | -0.25% | -7.4% | -19.4 | -6.15%
38 | Brc1cccc2ccc3ccccc3c12 | 23.2% | 19 | 29.1% | 8.25% | 32 | 75.7% (active)
39 | Cc1ccc(F)c([N+](=O)[O-])c1 | -3.55% | 7.1 | -10.5% | 0% | -9.65 | -6.5%
40 | Cc1cc(=O)oc2cc(OCCCOc3ccc4c(C)cc(=O)oc4c3)ccc12 | 19.1% | 5.45 | -2.1% | -4.1% | -5.2 | 13.3%
41 | COc1ccc(OC)c(NC(=O)Nc2cccc(C(C)=O)c2)c1 | -12.2% | 33.9 | 33% | -55.4% | 35.2 | 22.6%
42 | CCCCCCCCN1N=CC(CC)C1CCC (configuration not stated) | 3.15% | -11.8 | 6.5% | 11.3% | -0.8 | 1.45%
